Records with an inconclusive call do not appear. Entries that show only a call come without a potency. The source made the active and inactive calls. Calls come from the whole dose curve; as a rule, active = well fitted cell-killing curve with a large enough effect; inconclusive = small, poorly fitted or top-dose-only effect; inactive = flat fitted curve, though single readings scatter.
Potency is the fitted concentration of half-maximal effect.

The nature of this experiment: qHTS of pediatric cancer cell lines to identify multiple opportunities for drug repurposing: Primary screen for RD cells (AID 1347104). Note: nearly all actives have a fitted effect of over 55% in size. The following applies: RD rhabdomyosarcoma viability, CellTiter-Glo luminescence, 48 h; series mostly up to 46 µM. An excerpt:
Drug repurposing or repositioning has been offered as a strategy for drug development in oncology programs. This approach has special potential for childhood cancers and other rare or orphan diseases, where the expected return on new drug development has been a disincentive to pharmaceuticals. […] In this project we exploit the poly-pharmacology of drugs to discover new indications via phenotypic screening of a panel of 19 well-characterized cell lines derived from solid tumors seen in children and adolescents. The goal is to identify approved drugs with previously unrecognized anticancer properties that has the potential to reveal new mechanisms and biological processes involved in carcinogenesis or drug resistance. We employed a titration-based paradigm (quantitative high-throughput screening or qHTS), where all compounds were tested at multiple concentrations for their effect on cell viability. Concentration-response curves (CRCs) were derived directly from the primary screen, and both potency and efficacy values were used to identify compounds with robust bioactivity profiles. We screened the NIH Chemical Genomics Center (NCGC) Pharmaceutical Collection (NPC) and Mechanism Interrogation Plate (MIPE) small molecule collections of approved and investigational compounds against these cell lines; and measured metabolically active cells after 48 hours of compound treatment as a proxy for cell viability. […] Assay Submitter: Nathalia J. Martinez, National Center for Advancing Translational Sciences, National Institutes of Health, Rockville, MD, USA; email: natalia.martinez@nih.gov Shen, M et al. Quantitative high-throughput phenotypic screening of pediatric cancer cell lines identifies multiple opportunities for drug repurposing. Oncotarget 2017 Dec 19;9(4):4758-4772. PMID 29435139.
The cells were obtained from University of North Carolina (UNC), Pediatric Preclinical Testing Program (PPT), and Coriell Institute (CI). qHTS cell viability assay: Cells were assayed in growth media at a density of 500-1,000 cells/well. Five microliters of cells were dispensed into 1,536-well, white, solid-bottom, TC-treated plates (Greiner Bio One) using a multidrop dispenser and incubated at 37 degrees C, 5% CO2, under a humidified atmosphere for 5 hours. Twenty-three nanoliters of compounds and controls (neutral control DMSO or positive control bortezomib at final concentration of 2.3 µM) were subsequently transferred by Kalypsys pintool. For primary screens, the MIPE collection was tested at 11-point dilutions (final concentrations range from 0.78 nM to 46 µM) and the NPC collection at 8-point dilutions (final concentrations range from 0.59 nM to 46 µM). Compounds tested in follow-up screens were assayed at 11-point dilutions. Cells were incubated for 48 hours, followed by addition of 3 µL of CellTiter-Glo (Promega). After a 15 min incubation at room temperature, samples were analyzed for luminescence intensity using a ViewLux High-throughput CCD imager equipped with clear filters.
Turning to `Cc1ccc(C(=O)c2ccc(CC(=O)O)n2C)cc1`, the Potency entry is “inactive”.
As for `CCC1C(=O)OCC1Cc1cncn1C` (stereo not given), the Potency result is “inactive”.
The same measure, in the same setting: the same measure for `Cc1ccc(O)c(-n2nc3ccccc3n2)c1`: “inactive”.
With `O=C(O)Cc1cccc(-c2cc(CCCCCCc3ccc(O[C@H]4O[C@H](CO)[C@@H](O)[C@H](O)[C@@H]4O)c(-c4cccc(CC(=O)O)c4)c3)ccc2O[C@H]2O[C@H](CO)[C@@H](O)[C@H](O)[C@@H]2O)c1`, the activity change, negative = cytotoxic was 16.2% [at 0.597 µM] (inactive).
On to `COc1cccc2c1C(=O)c1c(O)c3c(c(O)c1C2=O)C[C@@](O)(C(=O)CO)C[C@@H]3O[C@H]1C[C@H](N)[C@H](O[C@@H]2CCCCO2)[C@H](C)O1`, for which the Potency was 8.41 µM (active).
Same read-out and setting: then `CC(=O)c1ccc(OCC(=O)N2CCCCC2)cc1`, with “inactive”; and `Cc1c(N)c(=O)n(-c2ccccc2)n1C`, with “inactive”; and `CCCCC1C(=O)N(c2ccccc2)N(c2ccc(O)cc2)C1=O` (stereo not given), with 6.68 µM (active).
On the same count and under the same terms, the same measure for `c1ccc2sc(SN3CCOCC3)nc2c1`: “inactive”; for `N=C1N=C(N)c2cc3ccccc3cc21`: 34.4 µM (active).
For `Cc1ccc2c(n1)Oc1ccc(C(C)C(=O)OCC(=O)N(C)C)cc1C2` (stereo not given), the Potency result was “inactive”.
Same read-out and setting: the same measure for `Oc1c(Br)cc(Br)c2cccnc12`: 23.7 µM (active); for `CCCCCCCCCCCCCCCC(=O)OC(C)C`: “inactive”.
Still for that read-out and setting: then `Clc1ccccc1-c1nc(-c2ccncc2)no1`, with “inactive”; and `O=C(O)c1cc(O)c(O)c(O)c1`, with “inactive”; and `O=C(O)c1ccccc1Nc1cccc(C(F)(F)F)c1`, with “inactive”.
Consider `COC(=O)c1nc(Cl)c(Cl)nc1N`, for which the Potency was 5.96 µM (active).
Same read-out and setting: the same measure for `Nc1ccc(O)c(C(=O)O)c1`: “inactive”; for `Nc1ccc(O)c([N+](=O)[O-])c1`: “inactive”; for `CC1(C)S[C@@H]2[C@H](NC(=O)[C@H](N)c3ccccc3)C(=O)N2[C@H]1C(=O)O`: “inactive”.
The same measure, in the same setting: the same measure for `CN1CCN(c2cc3c(nn2)Oc2ccccc2N3C)CC1`: “inactive”; for `Nc1cc(-c2ccncc2)c[nH]c1=O`: “inactive”; for `CC(N)C(=O)OC(C)(C)Cc1ccc(Cl)cc1` (stereo not given): “inactive”.
Same read-out and setting: the same measure for `Cc1[nH]cnc1CN1CCc2c(c3ccccc3n2C)C1=O`: “inactive”; for `O=C(O)/C=C\C(=O)O`: “inactive”; for `CCOC(=O)c1ccccc1O`: “inactive”.
In the case of `CN(C)c1ccc(C(=C2C=CC(=[N+](C)C)C=C2)c2ccccc2)cc1`, the Potency was 0.0596 µM (active).
With `C/C(=N\O)c1ccc(OCC(=O)N2CCCCC2)cc1`, the Potency entry was “inactive”.
On the same count and under the same terms, then `CN(C)[C@@H]1C(=O)C(C(=O)NCN2CCCC2)=C(O)[C@@]2(O)C(=O)C3=C(O)c4c(O)cccc4[C@@](C)(O)C3C[C@@H]12` (stereo not given in full), with “inactive”; and `c1ccc2sc(SSc3nc4ccccc4s3)nc2c1`, with “inactive”.
For `C#CC1(O)CC[C@H]2[C@@H]3CCC4=CCCC[C@@H]4[C@H]3CC[C@@]21C` (stereo not given in full), the Potency result was “inactive”.
Still for that read-out and setting: then `CN(C)c1ccc(N=NS(=O)(=O)O)cc1`, with “inactive”; and `CCCCCCCCCCCCCCCCCC(=O)O`, with “inactive”.
Take `N=C(N)N`: the Potency result was “inactive”.
Still for that read-out and setting: then `Nc1c(CC(=O)O)cccc1C(=O)c1ccc(Br)cc1`, with “inactive”.
`Cc1c(Nc2ncccc2C(=O)O)cccc1C(F)(F)F`: the Potency result is “inactive”.
Consider `COc1ccnc2c1CCCCC2S(=O)c1nc2ccccc2[nH]1` (stereo not given), for which the Potency result was “inactive”.
Still for that read-out and setting: the same measure for `Nc1ccc(C(=O)O)c(O)c1`: “inactive”; for `Cc1nc2ccccc2n1Cc1ccc(Cl)cc1`: “inactive”; for `O=C(/C=C/c1ccccc1)NCCO`: “inactive”.

These data come from PubChem BioAssay (NCATS).
